Compound activity as filed in PubChem BioAssay.
U2OS ROS induce: cancer cell ROS induction. 2% of 46,000 active. ROS induction (% of piperlongumine), % at 10 µM. AID 624156. U2OS ROS induction, H2DCF-DA fluorescence; in the data active = ROS induction above about 79%, passing the limit was not always enough;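 note: 0% = DMSO vehicle median and 100% = reference compound median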
YB-1 expression: YB-1 expression inhibition. 0.37% of 30,000 active. delta delta Cp (YB-1 minus CDIP) (no concentration beside the values). AID 434959. U2OS, qRT-PCR YB-1 vs CDIP delta delta Cp, 16 h; active compounds read high; zero = DMSO, each unit about twofold;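 active = delta delta Cp rounded down to an integer at or above 3, about 3 SD of DMSO wells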;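 note: higher means less YB-1 transcript or more CDIP transcript relative to DMSO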
* hit, by the source's call; x = no result shown. Compounds with a hit are over-represented: about 2.1% of the library has one in this group of screens.

SMILES	U2OS ROS induce	YB-1 expression
COC(=O)C1=C(C)NC2=C(C(=O)CC(c3ccccc3)C2)C1c1ccccc1OC(C)C (stereo unspecified)	46.2	-0.153
Cc1cccn2c(=O)c3cc(C(=O)NCC4CCCO4)c(=N)n(C4CCCCC4)c3nc12 (stereo unspecified)	95.9*	x
Cc1ccc(NC(=O)CN(c2ccc(Cl)c(C(F)(F)F)c2)S(C)(=O)=O)cc1	-4.4	x
C[C@@H]1CN([C@@H](C)CO)C(=O)Cc2cc(NC(=O)Nc3ccc4c(c3)OCO4)ccc2O[C@@H]1CN(C)C	99.3*	0.263
Cc1c(C)c(C)c(S(=O)(=O)N2CC(C)CC(C)C2)c(C)c1C (stereo unspecified)	-3.7	0.0531
O=C1O[C@@H](c2ccccc2)[C@@H](c2ccccc2)N2[C@@H](c3ccc(OCCO)cc3)[C@]3(C(=O)Nc4ccc(C#CCCO)cc43)[C@@H](C(=O)N3CCCCCCC3)[C@H]12	17.4	0.118
C[C@@H]1CN([C@@H](C)CO)C(=O)Cc2cc(NS(=O)(=O)c3ccccc3)ccc2O[C@@H]1CN(C)S(=O)(=O)c1ccc(F)cc1	13.9	0.0694
COC(=O)c1ccc([C@H]2C(C#N)=C(N)C(C#N)(C#N)C3=CCC(C(C)(C)C)C[C@@H]32)cc1 (stereo partly specified)	225.9*	0.109
Cc1ccc2c(C)nc(NC3=NC(C(=O)Nc4ccc(Cl)c(Cl)c4)CC(=O)N3)nc2c1 (stereo unspecified)	-9.9	x
C=C(C(=O)O)[C@@H]1CC[C@@]2(C)CCC=C(C)[C@@H]2C1	-4.0	-0.119
COC(=O)CN1C(=S)N(c2ccccc2)C(=O)/C1=C/c1ccc(-c2ccc(Cl)cc2)o1	73.5	x
CCC(NS(=O)(=O)c1cc(C)ccc1OC)C12CC3CC(CC(C3)C1)C2 (stereo unspecified)	-1.7	x
COc1ccc(OC)c(S(=O)(=O)N(C)CC(=O)N2CCOCC2)c1	-13.0	x
C[C@@H]1CCCCO[C@@H](CN(C)S(=O)(=O)c2ccccc2)[C@@H](C)CN([C@H](C)CO)C(=O)c2cc(NC(=O)Nc3ccc(C(F)(F)F)cc3)ccc2O1	182.7*	-0.445
O=C(CCCCCCC(=O)N/N=C\c1cccc(Br)c1)NO	9.7	-0.25
C=CCN(c1ccccc1)S(=O)(=O)c1ccc(F)c(C(=O)Nc2ccc(C(C)C)cc2)c1	6.1	x
CC1=NN(C(=O)c2ccc(Cl)cc2)C(C)(C)C1	-3.5	-0.128
C[C@@H]1CCCCO[C@@H](CN(C)C(=O)c2ccccc2)[C@@H](C)CN([C@H](C)CO)C(=O)c2cc(NS(=O)(=O)c3cccs3)ccc2O1	5.0	0.216
C[C@@H]1CCCCO[C@@H](CN(C)C(=O)C2CCCCC2)[C@@H](C)CN([C@H](C)CO)C(=O)c2cc(NS(=O)(=O)c3ccccc3)ccc2O1	109.7*	-0.452
CC(C)NC(=O)N(C)C[C@@H]1Oc2ncc(-c3cc4ccccc4o3)cc2C(=O)N([C@H](C)CO)C[C@@H]1C	-5.6	-0.208
CCn1cc(CCCC(=O)NC2CCC(C)CC2)c2ccccc21 (stereo unspecified)	-11.4	x
Cc1ccc(S(=O)(=O)Nc2ccc3c(c2)C(=O)N([C@H](C)CO)C[C@H](C)[C@@H](CN(C)C(=O)Nc2ccc(C(F)(F)F)cc2)OCCCC[C@@H](C)O3)cc1	40.3	0.302
Cc1cc2c(cc1S(=O)(=O)N1CC(C)CC(C)C1)OCC(=O)N2 (stereo unspecified)	84.5*	x
Cc1ccc(S(=O)(=O)Nc2cccc3c2O[C@@H](CN(C)C(=O)Nc2ccc(C(F)(F)F)cc2)[C@@H](C)CN([C@H](C)CO)C3=O)cc1	8.5	-0.209
C[C@@H]1CN([C@H](C)CO)C(=O)c2cccc(NS(=O)(=O)c3ccc(F)cc3)c2O[C@H]1CN(C)C(=O)Nc1ccc(C(F)(F)F)cc1	92.0*	-0.00163
SMILES	U2OS ROS induce	YB-1 expression
Cc1ccc(-n2ncc3c(=O)n(CC(=O)NCc4ccccc4Cl)cnc32)cc1C	0.1	x
COc1ccc(C2C(C(=O)O)c3ccccc3C(=O)N2Cc2ccc(Cl)cc2)cc1 (stereo unspecified)	-3.2	0.257
N#Cc1cc2c(nc1SCCS(=O)(=O)c1nc3ccccc3s1)CCCC2	9.9	x
COc1cc(OC)c(C2=NOC(C(=O)Nc3sc4c(c3C#N)CCC4)C2)cc1Cl (stereo unspecified)	2.4	x
Cc1ccc(C)c(C(Nc2ccccn2)c2ccc3ccc(C)nc3c2O)c1 (stereo unspecified)	26.8	x
O=C(c1ccccc1NS(=O)(=O)c1ccccc1)N1CCCC1	-18.5	x
CC(=O)N1/C(=C/c2ccc(N(C)C)cc2)C(=O)c2ccccc21	150.9*	x
CC(=O)Nc1cc(C(=O)N2CC=C(c3ccccc3)CC2)ccc1Sc1ccc(Cl)cc1	12.8	x
Cc1noc(C)c1NC(=O)N(C)C[C@H]1Oc2ccc(NC(=O)Cn3cnnn3)cc2C(=O)N([C@@H](C)CO)C[C@@H]1C	-5.3	3.92*
O=C(O)c1ccccc1C(=O)NCC1CCCO1 (stereo unspecified)	2.8	x
C[C@@H]1CN([C@@H](C)CO)C(=O)c2cccc(NC(=O)CCCCCC(=O)Nc3ccccc3N)c2O[C@H]1CN(C)Cc1ccc2c(c1)OCO2	104.8*	-0.359
CC1CC(=O)c2c(ccc3c2C(=O)c2cccc(O)c2C3O)C1 (stereo unspecified)	6.7	0.0553
CC(C)c1ccccc1NC(=O)c1cc2ccccc2o1	12.5	x
CCN(CC)S(=O)(=O)c1ccc(NC(=O)COc2ccc(Cl)cc2Cl)cc1	23.5	x
CCOC(=O)c1cnn(C(=O)Cc2cccc(OC)c2)c1N	-8.0	5.18*
CCn1c(=O)c(=O)n(CC)c2cc(S(=O)(=O)NC3CCCCC3)ccc21	-1.8	x
Cc1cc(C(F)(F)F)c2c(n1)sc1c(=O)[nH]c(C)nc12	95.3*	-0.00623
C[C@H](CO)N1C[C@H](C)[C@H](CN(C)Cc2ccc3c(c2)OCO3)Oc2ccc(NC(=O)CCCCCC(=O)Nc3ccccc3N)cc2C1=O	-4.5	0.397
COC(=O)C1=C(C)Nc2ncnn2C1c1ccc(OCC(=O)N2CCOCC2)c(OC)c1 (stereo unspecified)	41.3	x
CCOC(=O)c1c(NC(=O)c2nc3nc(C)cc(C(F)F)n3n2)sc2c1CCCC2	165.5*	x
Cc1cc(NC(=O)c2cc(-c3ccc(F)cc3)no2)nn1CC(=O)N1CCC(C)CC1	-8.8	x
CCOC(=O)c1ccc2nc(C(F)(F)F)nc(N3CC(C)OC(C)C3)c2c1 (stereo unspecified)	107.9*	-0.724
Cc1csc2nc(CNS(=O)(=O)c3ccccc3)cn12	3.5	x
C[C@@H]1CN([C@H](C)CO)C(=O)c2cccc(NC(=O)c3ccc(-c4nccs4)cc3)c2O[C@@H]1CN(C)Cc1ccc(C(=O)Nc2ccccc2N)cc1	213.8*	-0.459
Cc1ccc(S(=O)(=O)Nc2cccc3c2O[C@@H](CN(C)Cc2ccc(Oc4ccccc4)cc2)[C@@H](C)CN([C@H](C)CO)C3=O)cc1	54.4	0.202
SMILES	U2OS ROS induce	YB-1 expression
C[C@@H]1CCCCO[C@H](CN(C)C(=O)Nc2cccc3ccccc23)[C@@H](C)CN([C@H](C)CO)C(=O)c2cc(NC(=O)C3CCCCC3)ccc2O1	21.8	0.011
O=C1CCCC2=C1C(c1cccnc1)Nc1ccc3ccccc3c12 (stereo unspecified)	10.7	x
CCOC(=O)c1nnn2c1nc(SCC(N)=O)c1ccccc12	16.9	-0.104
COc1ccc(C2OCC3C(c4cc(OC)c5c(c4)OCO5)OCC23)cc1OC (stereo unspecified)	4.5	5.01*
O=C(CSc1nc2ccccc2c(=O)n1CCC(=O)N1CCCCC1)c1ccccc1	18.2	x
C[C@@H]1CN([C@@H](C)CO)C(=O)Cc2cc(NC(=O)Nc3ccccc3)ccc2O[C@@H]1CN(C)CC1CCCCC1	94.5*	0.385
COc1ccc(-c2nnc(-c3ccc(S(=O)(=O)c4ccccc4)cc3)o2)cc1OC	126.1*	x
CC(C)(C)C1CC=C2[C@H](C1)[C@@H](c1ccsc1)C(C#N)=C(N)C2(C#N)C#N (stereo partly specified)	24.8	-0.282
COc1ccc(-c2cc(=O)c3c(O)cc(O)cc3o2)cc1	38.8	-0.102
COCCOC(=O)N1C(=O)[C@@]2(c3cc(C#Cc4ccc(OC)cc4)ccc31)[C@H](c1ccccc1OCCO)N1[C@H](c3ccccc3)[C@H](c3ccccc3)OC(=O)[C@H]1[C@@H]2C(=O)N1CCc2cc(OC)c(OC)cc2C1	111.7*	0.0525
COc1ccc2c(c1)c(=O)oc1cc(O)ccc12	4.4	x
COC(=O)c1cc(O)cc(OC)c1C(=O)c1c(O)cc(C)cc1O	93.8*	-0.401
